Screening data deposited in PubChem by The Scripps Research Institute Molecular Screening Center.
This is a sample that favours compounds with a hit; in the whole collection about 2.3% have one here.
M1 PAM parental: nonselective activator or artifact in parental CHO-K1 calcium assay. ATP EC20, Fluo-8 calcium fluorescence; 0% at ATP EC20, 100% at ATP max. activation, % at 3 µM. 0.02% of 360,000 active;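 active means activation above the run cutoff, the mean activation of all test compounds plus 3 SD, cut at about 40% in these data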;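 further: peak over basal fluorescence ratio in a 140 s read after ATP addition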
CHO-K1 Ca ag: M1 agonist counterscreen hit in parental CHO-K1 cells. Fluo-8 calcium fluorescence; scaled to maximal ATP response, vehicle zero. activation, % at 3 µM. 0.48% of 360,000 active. AID 602248; in the data active means activation above about 15%;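 further: untransfected CHO-K1 host cells lacking M1 receptor as counterscreen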
CHO-K1 Ca antag: nonselective inhibitor or artifact in parental CHO-K1 cells; ATP-induced calcium, Fluo-8 fluorescence; inhibition, % at 3 µM; 0.6% of 360,000 active;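 active means inhibition above a per-plate cutoff, the plate's mean sample inhibition plus 3 SD, cut at about 24% in these data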
M1 PAM: positive allosteric modulators of human M1 muscarinic receptor. activation, % at 3 µM. CHO-K1 hM1, Fluo-8 calcium fluorescence, ACh EC20; 0% = ACh EC20, 100% = maximal ACh. 0.088% of 360,000 active; in the data active means activation above about 19%, passing the limit was not always enough
Target sequence (P11229 whole entry, looked up): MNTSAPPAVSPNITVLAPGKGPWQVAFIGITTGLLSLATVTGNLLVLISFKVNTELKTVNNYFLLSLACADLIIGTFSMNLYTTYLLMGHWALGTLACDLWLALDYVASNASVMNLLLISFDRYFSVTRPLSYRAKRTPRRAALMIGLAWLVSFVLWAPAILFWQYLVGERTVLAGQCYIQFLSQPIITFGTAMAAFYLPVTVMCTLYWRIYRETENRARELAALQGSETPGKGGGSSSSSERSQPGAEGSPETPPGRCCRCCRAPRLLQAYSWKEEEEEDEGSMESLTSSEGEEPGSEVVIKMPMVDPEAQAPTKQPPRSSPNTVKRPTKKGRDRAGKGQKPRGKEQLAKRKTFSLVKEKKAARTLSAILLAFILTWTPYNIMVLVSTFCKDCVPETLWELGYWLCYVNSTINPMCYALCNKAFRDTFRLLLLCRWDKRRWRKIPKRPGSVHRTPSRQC
CHRM1 agonist: human M1 muscarinic receptor agonism. P11229. CHO-K1 hM1, Fluo-8 calcium fluorescence, agonist mode; 0% DMSO, 100% acetylcholine EC100. activation, % at 3 µM. 0.33% of 360,000 active;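 active means activation above the run's mean compound activation plus 3 SD, cut at about 16% in these data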;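 further: peak over basal fluorescence ratio within a 140 s kinetic read after compound addition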
M1 antag: blocks human M1 muscarinic receptor. P11229. inhibition, % at 3 µM. AID 588852. CHO-K1 hM1, Fluo-8 calcium fluorescence, ACh EC80 antagonist. 1.3% of 360,000 active;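 active means percent inhibition above its own plate's cutoff, namely the mean of that plate's compound wells plus 3 SD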;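 further: peak over basal fluorescence ratio during 140 s after agonist addition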
A number is an active result; i = inactive; nt = no result shown.

SMILES	M1 PAM parental	CHO-K1 Ca ag	CHO-K1 Ca antag	M1 PAM	CHRM1 agonist	M1 antag
COc1cccc(OC)c1C(=O)Nc1ccc2c(c1)Cc1ccccc1-2	i	i	i	i	i	i
COc1ccc(N2CCN(C(=O)CSc3nnc4n3C(C)(C)Cc3ccccc3-4)CC2)cc1	i	i	i	i	i	i
CN1CCN(CCC(=O)N2c3ccccc3Sc3ccc(Cl)cc32)CC1	i	i	i	i	i	57
CCN(CC)CCNC(=O)c1ccc(NC(=O)c2ccc(C(=O)c3ccccc3)cc2)cc1	i	i	i	i	i	i
C[C@@H]1ON(C)[C@H]2C[C@H]3c4[nH]c5ccccc5c4CCN3C(=O)[C@@H]12	i	i	i	i	i	i
CCN(CC)CCCn1c2c(c(SCC(=O)Nc3cc(OC)cc(OC)c3)nc1=O)CCC2	i	i	i	i	i	29
CC1CCC2C(=O)N(c3ccc(NC4CCN(Cc5ccccc5)CC4)c([N+](=O)[O-])c3)C(=O)C2C1 (stereo not drawn)	i	i	i	i	i	80
COc1ccc2c(c1OC)C(=O)N1c3ccccc3C(=O)N(c3ccccc3)C21 (stereo not drawn)	i	i	i	i	i	32
CCOC(=O)C1=CCN(S(=O)(=O)c2ccc(C)cc2)[C@H]1c1ccccc1Cl	i	i	i	i	i	i
COc1ccccc1C(=O)NC(=O)CSc1nnc(C)s1	i	i	55	i	i	i
O=C(CSc1nc2ncc(Cl)cc2[nH]1)N(Cc1ccccc1)C1CCS(=O)(=O)C1 (stereo not drawn)	i	i	i	i	i	i
CC1Cc2nc(SCC(=O)c3ccccc3)n(Cc3ccccc3)c(=O)c2S1 (stereo not drawn)	i	i	i	i	i	i
O=C(Nc1cccc(Cl)c1)Nc1nnc(-c2ccncc2)s1	i	i	33.1	i	i	i
Cc1ccc2oc(C(=O)NCc3ccccc3)cc(=O)c2c1	i	i	i	i	i	i
O=C1c2ccccc2S(=O)(=O)N1Cc1cccc(S(=O)(=O)N2CCOCC2)c1	i	i	i	i	i	i
CC1(C(=O)Nc2ccc3c(c2)OCCO3)CCC(=O)N1CC(F)(F)F (stereo not drawn)	i	i	i	i	i	i
COC(=O)c1ccc(/C=C(\C#N)c2nc3ccccc3s2)cc1	i	i	i	i	i	i
CN(C)c1ccc(-c2csc(C(C)(O)c3ccc(F)c(F)c3)n2)cc1 (stereo not drawn)	i	i	i	i	i	25
CC(=O)Nc1cc(-c2cccc(F)c2)cn2c(-c3ccccc3)cnc12	i	i	i	i	i	i
Cc1ccc(S(=O)(=O)N2CCc3ccccc3CC2)cc1	i	i	i	i	i	i
COc1ccc(C(C(=O)OCCN(C)C)c2ccccc2)cc1 (stereo not drawn)	i	i	i	i	i	78
CSc1ccc(CN2CCC(C)(Oc3ccc4ccccc4c3)C2)cc1 (stereo not drawn)	i	i	i	i	i	i
S=C(NCCN(C1CCCCC1)C1CCCC1)Nc1cccc(Cl)c1	i	i	i	i	i	i
CC(C)(C)c1ccc(S(=O)(=O)Nc2ccc(Cc3ccncc3)cc2)cc1	i	i	24.4	i	i	61.8
CN(C)c1ccc(/C=C/c2ccc3c4ccccc4ccc3[n+]2-c2ccccc2)cc1	i	15.7	40.7	i	i	64.5
SMILES	M1 PAM parental	CHO-K1 Ca ag	CHO-K1 Ca antag	M1 PAM	CHRM1 agonist	M1 antag
Cc1cccc(OC(=O)NCCOC(=O)N(O)c2ccc(Cl)cc2)c1	i	i	24	i	i	i
CCc1nc2ccc(C(=O)N(CC)CCN(C)C)cn2c1N(C)CCCc1ccccc1	i	i	i	i	i	52
COc1ccc(NC(=O)CN(C)C(=O)c2cn(-c3ccccc3)nc2-c2ccc(Cl)cc2)cc1	i	i	i	i	i	i
COCCCn1c(N)c(-c2nc3ccccc3n2C)c2nc3ccccc3nc21	i	i	i	i	i	28.1
c1ccc(CC2CCN(Cc3ccccn3)CC2)cc1	i	i	i	i	i	i
COc1ccc(/C=C/C(=O)OCC(=O)NC2CCCC(C)C2C)cc1S(=O)(=O)N1CCOCC1 (stereo not drawn)	i	i	i	i	i	i
CCCCN1C(=N)N([C@@H](CCC)CN2CCC[C@H]2CN2C(N)=NC[C@@H]2Cc2ccccc2)C[C@H]1Cc1ccccc1	i	i	i	i	i	36
Cc1cccc(Cl)c1OCCCN1CCOCC1	i	i	i	i	i	32.2
CCOc1ccccc1N1CCN(C(=S)NCc2ccc(Cl)cc2)CC1	i	18	i	i	i	i
Fc1ccc(-c2nc3ccccn3c2NCc2ccc3c(c2)OCO3)cc1	i	i	26	i	i	i
COc1cc(/C=N\NC(=O)C2COc3ccccc3O2)cc(OC)c1O (stereo not drawn)	i	21	i	i	i	i
CCOC(=O)c1cc(C)n(-c2c(C)n(C)n(-c3ccccc3)c2=O)c1C	i	i	i	i	i	34
CCc1nc2ccc(C(=O)NCCNC(C)=O)cn2c1N(CCC(C)C)CCN(C)C	i	i	i	i	i	i
OCc1ccccc1OCCCN1CCC(Cc2ccccc2)CC1	i	i	i	i	i	33
CCOC(=O)C1CCCN(C(=O)COc2ccccc2O)C1 (stereo not drawn)	i	i	i	i	74	62
O=C(OCCCOC(=O)c1cc[n+]([O-])cc1)c1cc[n+]([O-])cc1	i	i	i	26	i	i
OC(COCc1ccco1)CN1CCN(C(c2ccccc2)c2ccccc2)CC1 (stereo not drawn)	i	i	i	i	i	66.5
O=C(O)c1ccc(COc2ccc3ccccc3c2/C=C2/NC(=O)N(c3ccccc3)C2=O)cc1	i	i	i	i	i	i
Oc1cc(-c2cccnc2)cc2cccnc12	i	i	71.8	i	i	i
O=c1nc(-c2ccccc2)c2cc(SC(F)F)ccc2[nH]1	i	i	i	28	i	i
COc1ccc(S(=O)(=O)Nc2ccc(Cc3ccncc3)cc2)cc1C	i	i	i	i	i	38.9
CC[C@@H](C(=O)[C@@H](C)[C@@H](O)[C@H](C)CCc1ccc(C)c(O)c1C(=O)O)[C@H]1O[C@](CC)([C@H]2CC[C@](O)(CC)[C@H](C)O2)C[C@@H]1C	i	26	i	i	61	i
CCc1ccc(NC(=O)NCCN2CCN(c3ccc(OC)cc3)CC2)cc1	i	15	i	i	i	i
NC(=O)COc1ccccc1/C=C1/SC(=O)N(CC(=O)N2CCc3ccccc3C2)C1=O	i	i	i	i	i	i
O=C(NC(=S)Nc1ccc(Cl)cn1)C(c1ccccc1)c1ccccc1	i	i	i	i	i	i
C[C@@H](NC(=O)Cn1cnc2c(OCc3ccccc3)ncnc21)c1cccc2ccccc12	i	i	i	i	33	i
CCOC(=O)C1CCCN(C(=O)COc2ccc(C(=O)c3ccccc3)cc2)C1 (stereo not drawn)	i	i	i	i	i	i
CSc1ncccc1C(=O)N1CCCC(N2CCN(c3ccccc3F)CC2)C1 (stereo not drawn)	i	i	i	i	i	i
CCN(CC)CCN(C(=O)CCOc1ccccc1)c1nc2ccc(F)cc2s1	i	i	i	i	i	i
CCN(CC)CCOC(=O)c1ccc(NC(=O)CCCN2C(=O)/C(=C/c3cccs3)SC2=S)cc1	i	i	i	i	i	36
